Assay outcomes as filed in PubChem BioAssay.
Only some compounds are listed: those with a hit (about 2.2% of all), similar ones and a draw of the others.
sPLA2-III inh: human group III sPLA2 inhibitors, primary screen, biochemical, QFRET, BODIPY PC-A2 liposome substrate; QFRET BODIPY PC-A2 liposome hydrolysis, fluorescence; inhibition, % at 12.2 µM; 0.56% of 370,000 active;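 active = inhibition above mean plus 3 SD of compounds lying within the high and low control bounds, cut at about 19% in these data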;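 note: 0% = median of test compound wells and 100% = no enzyme DMSO wells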
Target sequence (Q9NZ20 whole entry, looked up): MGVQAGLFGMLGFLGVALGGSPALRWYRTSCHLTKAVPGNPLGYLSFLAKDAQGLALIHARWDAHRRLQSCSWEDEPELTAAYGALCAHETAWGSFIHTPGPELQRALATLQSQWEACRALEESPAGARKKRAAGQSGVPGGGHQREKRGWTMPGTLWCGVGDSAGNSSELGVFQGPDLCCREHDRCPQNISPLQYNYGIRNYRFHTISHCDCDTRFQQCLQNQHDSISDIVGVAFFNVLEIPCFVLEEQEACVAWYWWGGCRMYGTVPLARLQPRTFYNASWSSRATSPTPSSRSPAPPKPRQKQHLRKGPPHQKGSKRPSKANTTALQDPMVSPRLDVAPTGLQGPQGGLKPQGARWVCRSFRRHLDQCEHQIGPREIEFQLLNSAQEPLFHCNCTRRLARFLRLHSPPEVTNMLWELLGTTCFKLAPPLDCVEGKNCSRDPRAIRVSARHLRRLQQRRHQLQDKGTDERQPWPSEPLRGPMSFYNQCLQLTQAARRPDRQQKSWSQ
Mot1-301 SUMO: yeast Mot1-301 growth rescue at high temperature, primary screen, SUMOylation pathway inhibitor project, S. cerevisiae, ATP luminescence, 38.5C | growth rescue, % at 18.8 µM | AID 2716, 2010 | 1% of 320,000 active | S. cerevisiae Mot1-301 growth rescue; percent above DMSO median, 100 means doubled;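 active = every valid replicate shows activation above 250% relative to neutral control wells; inactive = the rest, any valid replicate at or below 250%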;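 note: OY570 slx delta 5 strain wells were the positive control but not used for scaling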
Efflux pump mplx: inhibitors of Candida efflux pumps in yeast, primary screen, S. cerevisiae, Nile Red, multiplex; inhibition, % at 10 µM; S. cerevisiae Candida pump triplex; 0.44% of 330,000 active;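 active = plate passing quality check with inhibition over a set limit, or well fluorescence over plate mean plus 4 SD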;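 note: Nile Red retained in pooled yeast measured as flow cytometry median fluorescence; 0% = buffer negative control and 100% = Enniatin B positive control; higher means more Nile Red kept so more efflux inhibition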
SKN-1 inh: suppressors of acrylamide-induced Pgst-4::GFP reporter in worms, primary screen, SKN-1 inhibitor project, whole organism, uHTS, GFP/RFP fluorescence ratio, strain VP596; C. elegans VP596 Pgst-4::GFP/RFP ratio, 24 h; inhibition, % at 21.8 µM; 0.49% of 360,000 active; AID 624304, 2012;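 active = interference check ratio from 0.5 to 1.5 plus GFP to RFP signal ratio inhibition reaching or exceeding a fixed threshold, cut at about 30% in these data, passing the limit was not always enough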
Yeast Mot1 SUMO: growth restoration of Mot1-301 yeast on galactose, dose response, SUMO pathway inhibitor project, whole organism, S. cerevisiae, ATP luminescence, cherry-picked samples; shares compounds with Mot1-301 SUMO; S. cerevisiae Mot1-301 galactose growth, 24 h; -100 = growth of slx-deleted rescue strain; growth activity, percent, % at 42 µM; 2,300 tested, under 10 active; AID 493004, 2010;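 active = Signal drops as the depositor expects, and the fitted half-maximal dose is no more than ten times the top valid tested dose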;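 note: more negative values mean stronger growth rescue toward the control strain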
The depositor's hits bear a star; [ ] = dose if it differs, or a comment.

For CC(C)(C)c1ccc(C(=O)N/C(=C\c2cccc([N+](=O)[O-])c2)C(=O)Nc2cccc(C(=O)O)c2)cc1 the results were sPLA2-III inh -25.4, Mot1-301 SUMO -15.6, Efflux pump mplx 0.0 and SKN-1 inh -15.2.
Screening CCn1cc(C(=O)NCc2ccccn2)c(=O)c2cc(F)c(N3CCN(C)CC3)cc21 returned sPLA2-III inh -2.9, Mot1-301 SUMO 388.1*, Efflux pump mplx 0.1, SKN-1 inh -34.8 and Yeast Mot1 SUMO 0.3.
`Fc1ccccc1-c1n[nH]c(=S)n1N=Cc1cccc(OCc2ccccc2)c1` gave sPLA2-III inh -6.7.
For CCOC(=O)c1c(NC(=O)c2c(Br)cnn2CC)sc(C)c1C the results were sPLA2-III inh 1.7, Mot1-301 SUMO -24.6, Efflux pump mplx -0.1 and SKN-1 inh 29.6.
COC(=O)[C@]12C[C@H](CC(=O)NCc3ccccc3)C(=O)N(CCC3=CCCCC3)C1=C[C@H](COCc1ccccc1)O[C@@H]2C was read as sPLA2-III inh -8.3.
CCOC(=O)C1(Cc2ccccc2C)CCCN(C(=O)CCn2nccc2C)C1 (centres undefined) was read as sPLA2-III inh 0.2, Mot1-301 SUMO 242.4, Efflux pump mplx 0.2 and SKN-1 inh 1.1.
For CNS(=O)(=O)c1cccc(C(=O)OCC(=O)c2ccc3[nH]c(=O)[nH]c3c2)c1 the results were sPLA2-III inh -11.1, Mot1-301 SUMO -10.7, Efflux pump mplx 0.0 and SKN-1 inh -10.0.
COc1cc2ccccc2cc1C(=O)Nc1ccc(CN2CCOCC2)cc1 was read as sPLA2-III inh -9.2, Mot1-301 SUMO 393.6*, Efflux pump mplx 0.1, SKN-1 inh 23.4 and Yeast Mot1 SUMO -0.8.
Cc1n[nH]c(=O)c2c(NC(=O)COC(=O)Cc3ccc(Cl)cc3Cl)oc(C)c12 was read as sPLA2-III inh 6.7, Mot1-301 SUMO 535.3*, Efflux pump mplx -0.1, SKN-1 inh -5.8 and Yeast Mot1 SUMO 0.5[21 µM].
Screening Cc1ccc(/C=N/NC(=O)NC23CC4CC(CC(C4)C2)C3)o1 returned sPLA2-III inh -48.7, Mot1-301 SUMO 742.9*, Efflux pump mplx 0.2, SKN-1 inh 5.1 and Yeast Mot1 SUMO -0.6.
C(=N\Nc1nc2ccccc2[nH]1)/c1ccccn1 was read as sPLA2-III inh 12.2 and SKN-1 inh 19.5.
`COc1ccc(S(=O)(=O)N2CCCOC2CNC(=O)C(=O)NCCCN2CCOCC2)cc1C` (centres undefined) gave sPLA2-III inh 2.5, Mot1-301 SUMO 415.5*, Efflux pump mplx -0.3, SKN-1 inh -4.2 and Yeast Mot1 SUMO -0.9.
C/C=C(/C)C(=O)OC1c2c(ccc3ccc(=O)oc23)OC(C)(C)C1OC(=O)/C(C)=C\C (centres undefined) was read as sPLA2-III inh 3.0, Mot1-301 SUMO 729.8*, Efflux pump mplx 1.0, SKN-1 inh -5.5 and Yeast Mot1 SUMO 1.1.
For O=C(COC(=O)Cc1ccc(Br)cc1)NCc1ccc2c(c1)OCO2 the results were sPLA2-III inh -8.4 and SKN-1 inh 4.8.
For CC1(C)CC(=O)C(C=Nc2ccc(O)c(N=CC3=C(O)CC(C)(C)CC3=O)c2)=C(O)C1 the results were sPLA2-III inh 13.8, Mot1-301 SUMO 480.2*, Efflux pump mplx 0.1, SKN-1 inh -5.5 and Yeast Mot1 SUMO 0.4.
Screening O=C(CSc1ccc(Cl)cc1)N1N=CCC1c1ccccc1 (centres undefined) returned sPLA2-III inh -8.8, Mot1-301 SUMO 7.7, Efflux pump mplx -0.1 and SKN-1 inh -3.1.
Screening Cn1cc(CCOCc2ccc(Br)cc2)c2ccccc21 returned sPLA2-III inh -10.3.
CC(C)C(OC(=O)CN1C(=O)COc2ccccc21)C(=O)NC1CCCC1 (centres undefined) was read as sPLA2-III inh 3.9, Mot1-301 SUMO 783.7*, Efflux pump mplx 0.4, SKN-1 inh -13.2 and Yeast Mot1 SUMO -0.2.
`CSCCC(NC(=O)COc1ccccc1)C(=O)OCCOc1ccc(C)cc1` (centres undefined) gave sPLA2-III inh -7.9, Mot1-301 SUMO 10.4, Efflux pump mplx 0.1 and SKN-1 inh 4.5.
`Cc1cc(=O)oc2c3c(cc(OCC(=O)N4CCC(C(=O)O)CC4)c12)OC(C)(C)CC3` gave sPLA2-III inh 5.1, Mot1-301 SUMO 15.9, Efflux pump mplx 0.0 and SKN-1 inh 5.9.
For Cc1cccc(N/C=C/C(=C(C#N)C#N)N(C)C)c1 the results were sPLA2-III inh 3.1, Mot1-301 SUMO -6.4, Efflux pump mplx 0.1 and SKN-1 inh 4.0.
For O=C(NCc1ccccc1)[C@H]1CCCN1C(=O)[C@H]1CCCN1C(=O)c1cccc(Cl)c1 the results were sPLA2-III inh 2.7.
`Nc1nc(CSc2nnnn2-c2ccc(Cl)cc2)nc(N2CCOCC2)n1` gave sPLA2-III inh 1.5, Mot1-301 SUMO 376.0*, Efflux pump mplx -0.1, SKN-1 inh -45.9 and Yeast Mot1 SUMO -0.3.
For Cc1cc(NC(=O)c2csc([C@@H]3O[C@H](CO)[C@H](O)[C@H](O)[C@H]3O)n2)n(C)n1 the results were sPLA2-III inh -5.1 and SKN-1 inh 8.7.
For O=C(CC1CCCC1)N[C@@H](Cc1cccnc1)C(=O)N1CCC[C@H]1C(=O)NC1CCCC1 the results were sPLA2-III inh 3.9.
`CCCCC(O)(c1ccc(F)cc1)C(CN1CCOCC1)c1ccc(Cl)cc1` (centres undefined) gave sPLA2-III inh -3.4, Mot1-301 SUMO 536.5*, Efflux pump mplx -0.1, SKN-1 inh 4.7 and Yeast Mot1 SUMO -0.3[21 µM].
Screening COc1ccc(NC(=O)C2(C)CCN2C2Cc3ccccc3C2)cc1OC (centres undefined) returned sPLA2-III inh 5.4 and SKN-1 inh -0.8.
CC(=O)c1ccc(C(=O)N2CCCC(N3CCN(c4ccc(F)cc4)CC3)C2)s1 (centres undefined) was read as sPLA2-III inh 1.4, Mot1-301 SUMO 507.9*, Efflux pump mplx 0.8, SKN-1 inh 4.9 and Yeast Mot1 SUMO -0.2.
For CC(C)(C)C(=O)NC1(C(F)(F)F)NC(=O)N(c2ccccc2F)C1=O (centres undefined) the results were sPLA2-III inh -4.8, Mot1-301 SUMO 482.9*, Efflux pump mplx 0.3, SKN-1 inh 11.3 and Yeast Mot1 SUMO 0.5.
For Cc1ccc2c(C)c(C(=O)N(C)C(C)c3ccncn3)oc2c1C (centres undefined) the results were sPLA2-III inh 7.2, Mot1-301 SUMO 359.4*, Efflux pump mplx -0.1, SKN-1 inh 8.2 and Yeast Mot1 SUMO 0.3.
Screening CN1C(=O)/C(=C/c2ccc(OCc3ccccc3F)cc2)NC1=S returned sPLA2-III inh 3.3, Mot1-301 SUMO 375.4*, Efflux pump mplx 0.0, SKN-1 inh 22.5 and Yeast Mot1 SUMO -0.4.
